# Data taken from PubChem BioAssay (NCATS).
# “And” between values parts separate entries of the source, which are not always exact repeats. Equal entries are not always repeated. Unmarked numbers belong to inactive results. Inconclusive results are not listed. The source made the active and inactive calls. Calls come from the whole dose curve; as a rule, active = well fitted curve in the direction sought with a large enough effect; inconclusive = small, poorly fitted or top-dose-only effect, or another doubt; inactive = no such curve, though single readings can be large or run the other way.
# Tests used:
# [1] = molecular target: T1, Hexokinase-4 (Homo sapiens) + Glucokinase regulatory protein (Homo sapiens) (UniProt P35557+Q14397); test: qHTS assay for inhibitors of recombinant human GCK-GKRP interaction: Diaphorase-coupled assay (AID 743205); details: G6PDH/diaphorase resorufin fluorescence; series mostly up to 57.5 µM
# Summary of the method: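 Inhibitors of the GCK–GKRP complex relieve GKRP suppression of GCK, detected through a G6PDH–diaphorase cascade reducing resazurin. Human GST-GCK and FLAG-GKRP are used at 10 nM with 5 mM glucose and 0.4 mM ATP.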
# [2] = molecular target: T1, Hexokinase-4 (Homo sapiens) + Glucokinase regulatory protein (Homo sapiens); test: qHTS assay for inhibitors of recombinant human GCK-GKRP interaction: ADP-Glo assay (AID 743206); details: ADP-Glo luminescence, 60 min, 0% = vehicle-only wells with enzyme present; series mostly up to 76.9 µM;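 note: plate controls were DMSO plus enzyme for no effect and no enzyme for full effect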
# Summary of the method: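 Pin-transferred compounds meet a 15 nM GST-GCK/15 nM FLAG-GKRP/2 uM S6P mix (dispense concentrations). ATP is then added to 0.4 mM final with 5 mM glucose, and the reaction runs 60 min at room temperature. ADP is quantified luminescently.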
# [3] = qHTS Assay for Identifying Gametocytocidal Compounds (AID 743244); note: potency is the fitted concentration of half-maximal effect;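 for max response: % is set by controls: 0 for no effect and ±100 for the full control effect; actives lower the fluorescent signal which means gametocytes are killed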; details: P. falciparum 3D7 stage III-V gametocytes, alamarBlue, 72 h; max response: active compounds read low
# Summary of the method: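 A resazurin-based viability read-out was applied to mature P. falciparum gametocytes: 72 h compound treatment, then 24 h dye incubation, with falling fluorescence signalling gametocytocidal effect.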
# T1 sequence (P35557 whole entry, looked up): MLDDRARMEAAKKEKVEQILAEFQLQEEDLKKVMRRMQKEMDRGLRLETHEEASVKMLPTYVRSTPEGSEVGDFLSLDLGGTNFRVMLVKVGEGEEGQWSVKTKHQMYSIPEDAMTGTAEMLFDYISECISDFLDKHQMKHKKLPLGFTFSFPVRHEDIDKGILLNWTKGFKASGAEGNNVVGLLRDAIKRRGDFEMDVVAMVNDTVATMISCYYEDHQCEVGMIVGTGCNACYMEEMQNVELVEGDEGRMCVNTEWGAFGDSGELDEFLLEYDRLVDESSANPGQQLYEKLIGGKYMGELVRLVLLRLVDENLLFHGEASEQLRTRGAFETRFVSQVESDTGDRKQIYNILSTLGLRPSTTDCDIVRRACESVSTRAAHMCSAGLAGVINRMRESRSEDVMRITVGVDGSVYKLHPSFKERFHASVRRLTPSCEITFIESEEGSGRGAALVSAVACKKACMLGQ
# T1 sequence (Q14397 whole entry, looked up): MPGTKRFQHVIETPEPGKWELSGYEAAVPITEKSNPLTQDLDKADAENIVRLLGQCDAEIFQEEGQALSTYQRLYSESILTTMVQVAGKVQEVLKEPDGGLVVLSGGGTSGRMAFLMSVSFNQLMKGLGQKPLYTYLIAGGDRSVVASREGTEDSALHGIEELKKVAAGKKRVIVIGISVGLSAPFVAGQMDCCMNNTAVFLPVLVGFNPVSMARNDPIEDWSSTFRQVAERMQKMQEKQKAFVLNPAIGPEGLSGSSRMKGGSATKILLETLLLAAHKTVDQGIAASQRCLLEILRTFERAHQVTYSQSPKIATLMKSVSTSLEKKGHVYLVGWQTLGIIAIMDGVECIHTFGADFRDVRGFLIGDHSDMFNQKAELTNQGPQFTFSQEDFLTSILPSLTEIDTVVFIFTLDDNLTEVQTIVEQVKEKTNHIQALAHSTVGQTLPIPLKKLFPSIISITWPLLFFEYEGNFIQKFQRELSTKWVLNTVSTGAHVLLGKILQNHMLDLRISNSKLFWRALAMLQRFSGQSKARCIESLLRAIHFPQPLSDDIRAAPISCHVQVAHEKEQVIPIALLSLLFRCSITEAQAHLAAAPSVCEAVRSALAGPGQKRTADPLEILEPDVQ
structure (smiles),measurement,setting,value
N[C@@H](Cc1cnc[nH]1)C(=O)O,outcome,[1],inactive
same,outcome,[2],inactive
same,max response,[3],4.12% and 12.1%
Nc1cc(Cl)c(NC2=NCCN2)c(Cl)c1,outcome,[1],inactive
same,outcome,[2],inactive
same,max response,[3],-0.108% and 36.5%
CN1CCC(=C2c3ccccc3Sc3ccccc32)CC1,Potency,[3],15.8 µM (active)
O=C(Nc1ccc(Oc2ccc(Cl)cc2)c(Cl)c1)c1cc(I)cc(I)c1O,max response,[3],-9.6%
C[C@@H]1C(=O)NC2=Nc3cccc(Cl)c3CN21,outcome,[1],inactive
same,outcome,[2],inactive
same,max response,[3],-15.6% and 9.95%
CCCC1O[C@@H]2C[C@H]3[C@@H]4CCC5=CC(=O)C=C[C@]5(C)[C@H]4[C@@H](O)C[C@]3(C)[C@]2(C(=O)CO)O1 (stereo not given in full),outcome,[1],inactive
same,outcome,[2],inactive
same,max response,[3],-5.95% and 18.2%
CN1CCN(C(c2ccccc2)c2ccccc2)CC1,max response,[3],-1.32%
CC(=O)O[C@H]1C[C@@H]2CC[C@@H]3[C@H](CC[C@@]4(C)[C@H]3C[C@H]([N+]3(C)CCCCC3)[C@@H]4OC(C)=O)[C@@]2(C)C[C@@H]1[N+]1(C)CCCCC1,outcome,[1],inactive
same,outcome,[2],inactive
same,max response,[3],-9.72% and 10.5%
O=C1CCC(c2ccc(-n3ccnc3)cc2)=NN1,outcome,[1],inactive
same,outcome,[2],inactive
same,max response,[3],-0.884% and -6.59%
Cc1ccc(Nc2c(F)cccc2Cl)c(CC(=O)O)c1,max response,[3],0.561%
C#C[C@]1(O)CC[C@H]2[C@@H]3CCc4cc(OC5CCCC5)ccc4[C@H]3CC[C@@]21C,max response,[3],6.16%
CC(CCc1ccccc1)NCC(O)c1ccc(O)c(C(N)=O)c1 (stereo not given),outcome,[1],inactive
same,outcome,[2],inactive
same,max response,[3],16.8%
NCCc1ccn[nH]1,max response,[3],5.14%
CC(C)=CCC1C(=O)N(c2ccccc2)N(c2ccccc2)C1=O,max response,[3],-12.9%
CN1C2CCC1CC(OC(=O)c1c[nH]c3ccccc13)C2 (stereo not given),outcome,[1],inactive
same,outcome,[2],inactive
same,max response,[3],9.76%
CNCC[C@@H](Oc1ccccc1C)c1ccccc1,max response,[3],-11.3%
CC(C)COC(=O)OCN1C(=O)CN(CCN2CC(=O)N(COC(=O)OCC(C)C)C(=O)C2)CC1=O,outcome,[1],inactive
same,outcome,[2],inactive
same,max response,[3],5.95% and 28.2%
c1ccc(OCc2ccc(CCCN3CCOCC3)cc2)cc1,max response,[3],-2.94%
Oc1c(I)cc(I)c2cccnc12,Potency,[3],8.91 µM (active)
COc1cc(-c2ccc(=O)[nH]n2)ccc1OC(F)F,max response,[3],-3.31%
CCCCCC=CCC=CCCCCCCCC(=O)OCC,max response,[3],0.796%
CC(=O)N(O)CCCCCNC(=O)CCC(=O)N(O)CCCCCNC(=O)CCC(=O)N(O)CCCCCN,max response,[3],17.5%
